# Test results as given in PubChem BioAssay.
# For part of these data: Results with a measured potency or affinity are listed apart. The source made the active and inactive calls.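 How the source made its calls, unless noted: active means thallium flux through the channel raised or lowered by more than 3 SD from vehicle-only wells, actives on both sides; inactive means the rest.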
# Assays:
# [1] = suppressors of polyQ aggregation in yeast, 75Q-TubU reporter (AID 1593); details: Yeast 75Q polyglutamine aggregation reporter
# [2] = rescue of polyQ-huntingtin neuronal dysfunction in worms, whole organism, C. elegans mechanosensory neurons, N-terminal huntingtin (AID 1599); details: touch response, stronger effect = higher value
# [3] = inhibitors of mitochondrial cytochrome c release, biochemical, purified mitochondria (AID 1603); details: stronger effect = lower value;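 further: mouse liver mitochondria challenged with calcium chloride; signal normalized to the plate average as 100%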
# [4] = inhibitors of polyQ protein aggregation (AID 1604); details: polyglutamine-induced protein aggregation inhibition assay; stronger effect = higher value; tested at 2.5 µM
# [5] = enhancers of glutamate uptake in motor neurons, MN-1 cell line (AID 1612); details: MN-1 motor neuron cells, stronger effect = higher value;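 further: tested at 1 µM final; 0% = mean of DMSO vehicle wells on each plate; positive means more glutamate uptake than control and negative means less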
# [6] = suppressors of polyglutamine aggregation in yeast, 75Q-TubH (AID 1616); details: S. cerevisiae 75Q-TubH polyglutamine aggregation suppression; stronger effect = higher value
# [7] = circadian clock period modulators, cell-based, LOPAC library, luminescence reporter (AID 2774; call rule not given here;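 further: values are relative to mean of DMSO wells on each plate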); details: circadian reporter cells, at 7 µM, actives lie on both sides
# [8] = test system: Hepatitis C virus NS3 helicase; assay: HCV NS3 helicase inhibitors, primary screen, biochemical, fluorescence polarization, LOPAC1280 library (AID 687035; in the data active means inhibition above about 37%); details: Purified HCV NS3 helicase, Cy5-dT15 ssDNA binding fluorescence polarization; stronger effect = higher value; concentration not given here
# [9] = Cy5 fluorescence quenching or enhancement artefacts, artefact control for HCV NS3 helicase inhibitor project, biochemical, LOPAC1280 (AID 687037; call rule not given here); details: Cy5-DNA-NS3h complex fluorescence interference counterscreen
# [10] = Cy5 fluorescence interference with SSB-bound oligo, artefact control for HCV NS3 helicase inhibitor project, biochemical, NIH Clinical Collection, E. coli SSB (AID 743268; call rule not given here)
# [11] = test system: Hepatitis C virus NS3 helicase; assay: HCV NS3 helicase inhibitors, primary screen, biochemical, fluorescence polarization, NIH Clinical Collection (AID 743270; call rule not given here); details: NS3 helicase binding to Cy5-dT15 DNA, stronger effect = higher value, concentration not given here
# [12] = molecular target: Single-stranded DNA-binding protein (Escherichia coli (strain K12)) (UniProt P0AGE0); assay: E. coli SSB displacement from DNA, counter-screen for HCV NS3 helicase inhibitor project, biochemical, fluorescence polarization, NIH Clinical Collection (AID 743271; in the data active means inhibition above about 28%); details: stronger effect = higher value, concentration not given here
# [13] = fluorescence interference in NS3h assay format, artefact control for HCV NS3 helicase inhibitor project, biochemical, NIH Clinical Collection (AID 743272; call rule not given here;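 further: HCV NS3 helicase with a Cy5 labelled single stranded DNA probe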); details: fluorescence interference counterscreen, stronger effect = lower value
# [14] = phospholipid biosynthesis inhibitors in animal cells, primary screen, cell-based, LOPAC library, screen 4 (AID 1347384; call rule not given here); details: phospholipid biosynthesis inhibition screen, at 10 µM
# F380Y = assay: modulators of BK channel variants, profiling panel, selectivity assay, cell-based, U2OS BacMam, thallium flux, beta subunits (AID 1259406); details: at 30 µM;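 further: initial slope of Thallos dye fluorescence rise after thallium is added; log ratio against the mean of 0.3% DMSO vehicle wells on the same plate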
# F380Y/beta2Delta = assay: as above; details: at 30 µM
# [15] = molecular target: Calcium-activated potassium channel subunit alpha-1 (Homo sapiens) + Leucine-rich repeat-containing protein 26 (Homo sapiens) (UniProt Q12791+Q2I0M4); assay: as above; details: F380Y/Slo1WT/gamma1, at 30 µM
# Chain of Calcium-activated potassium channel subunit alpha-1 (Homo sapiens) + Leucine-rich repeat-containing protein 26 (Homo sapiens) (Q2I0M4 whole entry, looked up, one chain of several): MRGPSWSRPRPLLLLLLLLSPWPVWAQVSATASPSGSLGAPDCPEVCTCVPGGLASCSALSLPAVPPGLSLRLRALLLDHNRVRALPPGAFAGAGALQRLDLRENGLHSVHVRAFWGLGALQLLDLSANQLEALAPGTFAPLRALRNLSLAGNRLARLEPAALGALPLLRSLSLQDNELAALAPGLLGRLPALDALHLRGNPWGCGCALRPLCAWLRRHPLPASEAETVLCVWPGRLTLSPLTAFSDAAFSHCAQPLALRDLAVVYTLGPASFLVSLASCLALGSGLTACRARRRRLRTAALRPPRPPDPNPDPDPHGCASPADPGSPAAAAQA
# R275C = assay: as above; details: at 30 µM
# R275C/beta1 = assay: as above; details: at 30 µM
# R275C/beta2Delta = assay: as above; details: at 30 µM
Structure (SMILES),score [1],rescue above control [2],cytochrome c release ratio [3],inhibition of aggregation [4],glutamate uptake change [5],aggregation suppression score [6],period change [7],inhibition [8],fluorescence ratio (interference) [9],fluorescence ratio [10],inhibition [11],inhibition [12],fluorescence ratio [13],outcome [14],log fold change Tl+ flux (F380Y),log fold change Tl+ flux (F380Y/beta2Delta),log fold change Tl+ flux [15],log fold change Tl+ flux (R275C),log fold change Tl+ flux (R275C/beta1),log fold change Tl+ flux (R275C/beta2Delta)
O=C1CN(/N=C/c2ccc([N+](=O)[O-])o2)C(=O)N1,0.72,4.47,0.76,41.5%,23.4%,0.814,–,–,–,–,–,–,–,–,–,–,–,–,–,–
O=C(CCCN1CCC(O)(c2ccc(Cl)cc2)CC1)c1ccc(F)cc1,1.43,27.6,1.55,81.4%,6.85%,1.09,0.015 h (inactive),-3% (inactive),1 (inactive),0.91 (inactive),-12.4% (inactive),1.18% (inactive),0.89 (inactive),inactive,0.00184 (inactive),0.0376 (inactive),-0.0288 (inactive),-0.231 (active),0.104 (active),-0.165 (active)
NC(=O)c1cccnc1,–,–,–,–,–,–,–,–,–,1.01 (inactive),0.66% (inactive),-1.97% (inactive),1.01 (inactive),–,-0.0169 (inactive),-0.015 (inactive),0.0332 (inactive),-0.0297 (inactive),0.0353 (inactive),0.0215 (inactive)
CC(C)NCC(O)COc1cccc2[nH]ccc12 (stereo not given),1.28,3.36,0.95,83.3%,11.9%,1.28,0.015 h (inactive),-5% (inactive),1 (inactive),0.9 (inactive),-5.91% (inactive),2.57% (inactive),0.9 (inactive),inactive,-0.0071 (inactive),0.0139 (inactive),0.0267 (inactive),0.00949 (inactive),0.00683 (inactive),-0.0133 (inactive)
COc1cc(Cc2cnc(N)nc2N)cc(OC)c1OC,1.11,11.6,0.82,83.3%,-5.77%,1.24,0.055 h (inactive),1% (inactive),1 (inactive),0.97 (inactive),-3.18% (inactive),0.29% (inactive),0.95 (inactive),inactive,0.00407 (inactive),-0.0235 (inactive),-0.00393 (inactive),0.00151 (inactive),-0.051 (inactive),-0.0321 (inactive)
N=c1nc(N2CCCCC2)cc(N)n1O,1.58,3.83,1.17,22.5%,7.03%,1.83,-0.045 h (inactive),-4% (inactive),1 (inactive),0.1 (active),-9.55% (inactive),-5.05% (inactive),1.03 (inactive),inactive,-0.0693 (inactive),-0.0535 (inactive),0.00253 (inactive),-0.0452 (inactive),-0.0046 (inactive),-0.0232 (inactive)
CC(C(=O)O)c1cccc(C(=O)c2ccccc2)c1 (stereo not given),1.03,17.1,1.12,74.7%,-7.92%,0.564,-0.125 h (inactive),-5% (inactive),1 (inactive),–,-1.36% (inactive),1.05% (inactive),0.96 (inactive),inactive,0.0438 (inactive),0.023 (inactive),0.0363 (inactive),-0.00546 (inactive),-0.000822 (inactive),-0.0306 (inactive)
CC(C)OC(=O)C(C)(C)Oc1ccc(C(=O)c2ccc(Cl)cc2)cc1,-2.53,27.1,1.27,59%,-24.1%,0.0671,0.08 h (inactive),–,1.1 (inactive),–,–,–,–,inactive,-0.0417 (inactive),-0.0352 (inactive),-0.00437 (inactive),-0.0206 (inactive),-0.021 (inactive),0.00724 (inactive)
CN1C(=O)CC[C@H]1c1cccnc1,1.01,-5.98,0.78,72.2%,11.3%,1.36,0.1 h (inactive),-2% (inactive),1 (inactive),1.01 (inactive),5.15% (inactive),6.83% (inactive),0.91 (inactive),inactive,-0.00809 (inactive),0.00811 (inactive),0.0267 (inactive),-0.00497 (inactive),-0.0358 (inactive),-0.0502 (inactive)
